Whole data set: some 25,000 sequences, median “ln(normalized median fluorescence intensity)” near 9.7, cut for the highest 2% near 11. The list comes from a sample in which the highest values are over-represented; it also holds similar and randomly drawn sequences.
Tested on: PfAP2-HC AP2 domain (GST-tagged)
Assay: gcPBM binding intensity (ln(normalized median fluorescence intensity)); higher = stronger DNA binding
Summary of the method: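 Binding intensity is the highest Masliner-normalised natural-log median intensity over replicate spots in either probe orientation. To obtain it, GST-tagged P. falciparum DNA-binding domains made in E. coli were incubated for 1 h on an Agilent 4 × 180k array of primer-extended double-stranded 36-bp intergenic genomic probes plus negative controls. Detection used Alexa488 anti-GST antibody with scanning at 488 nm.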

Sequence | gcPBM binding intensity (ln)
ATGCTTTTGTCATGTGCACACACGTATATATTATAT [CACACA_site4163] | 10.3
GTGTAATTTATTGTGTTGCACTTTTTTTTTTTTTTT [GTGCAC_site9644] | 9.84
CTCATTTTTGTACAGGTGCACTTATCGTTACACTAT | 9.93
TTCACTAATAAATACGCACACATATACAGATATATA [CACACA_site4887] | 9.94
TAAATTAAAAAAAATACACACACACCGACACATATA [CACACA_site9084] | 10.6
TATCCTAATGCTACCACACACACAAAAACAAATAAT [CACACA_site2609] | 10.7
TGTTGCAAAACAAAAAAAAAAAAAAAAAATAATAAT [CACACA_negctrl_site1642] | 9.52
AAAAAAAAAAAAAAAACACACACATACACCCAAAAA [CACACA_site7910] | 10.5
ATAAATATGGAGCACACACACATAAACATACATATA [CACACA_site421] | 11.1
ATATCTTATGTTATCACACACACACGCACAAAACAG [CACACA_site6800] | 10.3
TATAAATATAGACACACACACACCAAAGCGTAGCGC [CACACA_site6179] | 10.3
AAAAAAAAAAGACACACACACACACTAATACATACA [CACACA_site6473] | 11.4
AAAAAAAAAAAACACACACACACACCCATATATAAA [CACACA_site1170] | 11.1
TAAATATATAAATACACACACATACACAAAAAAAAA [CACACA_site5890] | 10.9
AATATTCATATGCAGGTGCATTAATTTTTATTAATT | 9.65
AATTTCTACTATTGTATGCACTTTCATACATACATA [GTGCAC_site9924] | 9.92
TATTTATATGGACACACACACATATAAATAAATAAA [CACACA_site6346] | 10.2
AGGATATATAAGTATACACACATATTTATATTTATA [CACACA_site6239] | 9.75
CACAGACACGGACACACACACACACCCATATATATA [CACACA_site4354] | 11.3
TAAATCCGCAGGCACACACACATATTAATAAAAAAA [CACACA_site3991] | 10.8
CAAAAAAAATAAAACACACACACAAAAAAATAAAAA [CACACA_site466] | 10.7
AAACTTGTAAGAAACACACACACACCCATATATATA [CACACA_site797] | 10.5
TATATATATATATACACACACACACCGATATATATA [CACACA_site8813] | 10.5
TATATATCAAGACACACACACATATATTTATTTATA [CACACA_site7733] | 11.2
TAGAAGCATTGACACACACACATACATACACATACA [CACACA_site6802] | 11.2
TAATATCATTTATGGGGTACCTCCTATTCTTATTTA [XGTACX_site1839] | 9.64
AAACCGTGGGAGCACACACACACACCCACCCATATA [CACACA_site332] | 10.4

— the supplement of paper PMC11417369
